Here are results for 38 compounds from PubChem BioAssay (NCI).

Molecules are shown by their SMILES. The panel holds about 83,000 compounds, 20% with a hit somewhere; the sample as a whole holds those more often.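 For each line, cells grew in 96-well plates with the test compound present at a single concentration for 48 hours.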 Activity calls are given as the source filed them. The calls were made as follows: active = growth percent below 10; inactive = the rest.

The test system of one test is NCI-H322M lung. Nature of the test: NCI-60 one-dose screen, 48 h (100 = growth as untreated, 0 = no growth, -100 = all killed). The note with it: 10 µM unless noted.
As to `COc1ccc(S(=O)(=O)N2CCCCC2)cc1NC(=O)c1[nH]c(C)c2c1CCCCC2=O`, the growth was 31.8% (inactive).
In the case of `Oc1ccccc1-c1nnc(CNc2ccc(Cl)cc2)o1`, the growth is 32% (inactive).
With `CCN=C1C=CC(=C(c2ccc(N)cc2)c2ccc(N(CC)CC)c(C)c2)C=C1`, the growth was 3.81% (active).
`COc1ccc(S(=O)(=O)N2CC3(COC3)C2)cc1NC(=O)c1[nH]c(C)c2c1CCCCC2=O`: the growth is 56.3% (inactive).
Still for that read-out and setting: the figure for `Cc1ccc(C2=NN3C(C2)c2cc(Br)ccc2OC32CCN(Cc3ccccc3)CC2)o1` (stereo unspecified) is 92.7% (inactive); for `Oc1cccc2ccc(N/N=C/c3cc(CN4CCOCC4)c(O)c4ncccc34)nc12` it is 27.7% (inactive).
In the case of `CC/C=C\C[C@H](O)C/C=C1/C(=O)C=C[C@@]1(C)C/C=C\CCCC(=O)OC`, the growth was 106% (inactive).
`N#CCCN=Nc1c(O)[nH]c2ccc([N+](=O)[O-])cc12`: the growth was 98% (inactive).
The same measure, in the same setting: the figure for `O=C(N/N=C/c1ccccc1O)c1ccccc1Nc1ccnc(C(F)(F)F)c1` is 13.1% (inactive); for `COc1ccc(C2C(C#N)=C(N)Oc3n[nH]c(-c4cccs4)c32)cc1I` (stereo unspecified) it is 102% (inactive); for `O=S(=O)(Nc1ccc(OC(F)F)cc1)c1ccc(-c2cnc(C3CC3)o2)cc1` it is 95.7% (inactive).
Turning to `O=C1C=C(OCC=C(Cl)Cl)C(=O)c2ccccc21`, the growth was 101% (inactive).
Turning to `Cc1cc(C)nc(SC2=C(Nc3ccc(O)cc3)C(=O)N(Cc3ccccc3)C2=O)n1`, the growth is 108% [40 µM] (inactive).
For the compound `Cc1cc2nc(NC(=O)CN3CCN(CCN4C(=O)c5cccc6cccc(c56)C4=O)CC3)sc2cc1C`, the growth is 85.2% (inactive).
As to `Cc1ccc2c(C(C[N+](=O)[O-])c3ccccc3F)c(-c3ccccc3)[nH]c2c1` (stereo unspecified), the growth is 68.5% (inactive).
Regarding `CCc1nc(N)nc(N)c1C#CC(C)c1ccc(-c2ccncc2)cc1Cl` (stereo unspecified), the growth is 38.4% (inactive).
In the case of `Cc1ccc(NC(=O)C2CCC(CN3CCN(C)CC3)CC2)cc1Nc1nccc(-c2cccnc2)n1` (stereo unspecified), the growth was 95.9% (inactive).
Take `CC/C=C\C[C@H]1C/C=C2/C(=O)C=C[C@H]2C/C=C\CCCC(=O)O1`: the growth was 37.7% (inactive).
Turning to `Cc1ccc(-c2onc3c(=O)[nH]nc(-c4ccccc4)c23)cc1`, the growth is 56.9% (inactive).
In the case of `O=c1ccccc(-c2ccc(-c3ccco3)cc2)c1O`, the growth was 21.6% (inactive).
Turning to `COc1ccc(-c2cc(Nc3ccnc(N4CCOCC4)n3)on2)cc1`, the growth was 47.1% (inactive).
As to `Cc1ccccc1COc1ccc(-c2ccnn2-c2ccc(Cl)cc2)cc1`, the growth is 96.9% (inactive).
Same read-out and setting: the figure for `COc1ccc(/C=N/C2=C(C#N)C(c3ccc(N(C)C)cc3)c3ccc4ccccc4c3O2)cc1` (stereo unspecified) is 89.1% (inactive).
Consider `c1ccc(CCNc2ncnc3[nH]ncc23)cc1`, for which the growth was 112% (inactive).
With `CN1CCN(CCCOc2cccc3nc(Nc4ccc(Cl)c(F)c4)ccc23)CC1`, the growth was 33.6% (inactive).
For the compound `FC(F)(F)c1[nH]ncc1-c1nc2ccc3n[nH]c(C#Cc4cccnc4)c3c2c2c1CCCC2`, the growth is 32.8% (inactive).
Same read-out and setting: the figure for `CCOc1nc(-c2ccccc2)cc2c(O)c(C(=O)O)[nH]c(=O)c12` is 147% (inactive); for `CCCCn1cnc2c(Sc3c([N+](=O)[O-])ncn3C)nc(N)nc21` it is 105% (inactive); for `COc1cc2c(cc1-c1c(C)noc1C)ncc1nc(C3CCCC3)n([C@H](C)COC(F)F)c12` it is 46.6% (inactive).
For the compound `CN1CCN(CCCOc2cccc3nc(Nc4cc(Cl)cc(Cl)c4)ccc23)CC1`, the growth is 3.59% (active).
In the case of `COc1ccc(CCNc2nc3c(c(=O)n(Cc4ccc(Br)cc4)c(=O)n3C)n2C)cc1OC`, the growth was 93.8% (inactive).
On to `O=C(/C=C/c1cc(CN2CCOCC2)c(O)c2ncccc12)c1cc(CN2CCOCC2)c(O)c2ncccc12`, for which the growth is 45.5% (inactive).
With `Nc1nc2ccc3[nH]ncc3c2c2c1CCCC2`, the growth is 2.32% (active).
Same read-out and setting: the figure for `C#CCOc1ccc2ncnc(N3CCC(NC(=O)CCl)CC3)c2c1` is 88.1% [8.25 µM] (inactive).
`CC1=C(O)C(=O)C(C(C#N)(C#N)C(C#N)C#N)C1` (stereo unspecified): the growth is 85.8% (inactive).
Still for that read-out and setting: the figure for `COc1ccc(CN2c3ccccc3Oc3ccccc32)cc1O` is 56.3% (inactive).
Take `CN1CCN(c2ccc(Nc3c4ccccc4nc4ccccc34)cc2)CC1`: the growth was 120% (inactive).
For `CCCCC(=O)OCC1OC(n2cnc3c(=S)nc[nH]c32)C(OC(=O)CCCC)C1OC(=O)CCCC` (stereo unspecified), the growth was 36.4% (inactive).

A further test relates to HOP-62 NSCLC. Described as above. The note with it: 10 µM unless noted.
`COc1ccc(S(=O)(=O)N2CCCCC2)cc1NC(=O)c1[nH]c(C)c2c1CCCCC2=O`: the growth was 26% (inactive).
`Oc1ccccc1-c1nnc(CNc2ccc(Cl)cc2)o1`: the growth was 25.7% (inactive).
Turning to `CCN=C1C=CC(=C(c2ccc(N)cc2)c2ccc(N(CC)CC)c(C)c2)C=C1`, the growth is 9.19% (active).
As to `COc1ccc(S(=O)(=O)N2CC3(COC3)C2)cc1NC(=O)c1[nH]c(C)c2c1CCCCC2=O`, the growth is 40.6% (inactive).
In the case of `Cc1ccc(C2=NN3C(C2)c2cc(Br)ccc2OC32CCN(Cc3ccccc3)CC2)o1` (stereo unspecified), the growth is 104% (inactive).
As to `Oc1cccc2ccc(N/N=C/c3cc(CN4CCOCC4)c(O)c4ncccc34)nc12`, the growth is 7.13% (active).
As for `CC/C=C\C[C@H](O)C/C=C1/C(=O)C=C[C@@]1(C)C/C=C\CCCC(=O)OC`, the growth was 104% (inactive).
As for `N#CCCN=Nc1c(O)[nH]c2ccc([N+](=O)[O-])cc12`, the growth is 99.4% (inactive).
For the compound `O=C(N/N=C/c1ccccc1O)c1ccccc1Nc1ccnc(C(F)(F)F)c1`, the growth was -5.32% (active).
`COc1ccc(C2C(C#N)=C(N)Oc3n[nH]c(-c4cccs4)c32)cc1I` (stereo unspecified): the growth is 81.7% (inactive).
Consider `O=S(=O)(Nc1ccc(OC(F)F)cc1)c1ccc(-c2cnc(C3CC3)o2)cc1`, for which the growth was 66.6% (inactive).
Consider `O=C1C=C(OCC=C(Cl)Cl)C(=O)c2ccccc21`, for which the growth is 87.2% (inactive).
Still for that read-out and setting: the figure for `Cc1cc(C)nc(SC2=C(Nc3ccc(O)cc3)C(=O)N(Cc3ccccc3)C2=O)n1` is 100% [40 µM] (inactive); for `Cc1cc2nc(NC(=O)CN3CCN(CCN4C(=O)c5cccc6cccc(c56)C4=O)CC3)sc2cc1C` it is 94.9% (inactive); for `Cc1ccc2c(C(C[N+](=O)[O-])c3ccccc3F)c(-c3ccccc3)[nH]c2c1` (stereo unspecified) it is 36.2% (inactive).
On the same count and under the same terms, the figure for `CCc1nc(N)nc(N)c1C#CC(C)c1ccc(-c2ccncc2)cc1Cl` (stereo unspecified) is 10.3% (inactive); for `Cc1ccc(NC(=O)C2CCC(CN3CCN(C)CC3)CC2)cc1Nc1nccc(-c2cccnc2)n1` (stereo unspecified) it is 105% (inactive).
For `CC/C=C\C[C@H]1C/C=C2/C(=O)C=C[C@H]2C/C=C\CCCC(=O)O1`, the growth is 22.5% (inactive).
For `Cc1ccc(-c2onc3c(=O)[nH]nc(-c4ccccc4)c23)cc1`, the growth was 26.5% (inactive).
For the compound `O=c1ccccc(-c2ccc(-c3ccco3)cc2)c1O`, the growth is 6.97% (active).
As to `COc1ccc(-c2cc(Nc3ccnc(N4CCOCC4)n3)on2)cc1`, the growth is 40.9% (inactive).
Same read-out and setting: the figure for `Cc1ccccc1COc1ccc(-c2ccnn2-c2ccc(Cl)cc2)cc1` is 49.3% (inactive); for `COc1ccc(/C=N/C2=C(C#N)C(c3ccc(N(C)C)cc3)c3ccc4ccccc4c3O2)cc1` (stereo unspecified) it is 57.4% (inactive); for `c1ccc(CCNc2ncnc3[nH]ncc23)cc1` it is 89.7% (inactive).
For `CN1CCN(CCCOc2cccc3nc(Nc4ccc(Cl)c(F)c4)ccc23)CC1`, the growth was 61% (inactive).
`FC(F)(F)c1[nH]ncc1-c1nc2ccc3n[nH]c(C#Cc4cccnc4)c3c2c2c1CCCC2`: the growth was 36% (inactive).
In the case of `CCOc1nc(-c2ccccc2)cc2c(O)c(C(=O)O)[nH]c(=O)c12`, the growth was 98.2% (inactive).
Same read-out and setting: the figure for `CCCCn1cnc2c(Sc3c([N+](=O)[O-])ncn3C)nc(N)nc21` is 94.7% (inactive); for `COc1cc2c(cc1-c1c(C)noc1C)ncc1nc(C3CCCC3)n([C@H](C)COC(F)F)c12` it is 32% (inactive).
On to `CN1CCN(CCCOc2cccc3nc(Nc4cc(Cl)cc(Cl)c4)ccc23)CC1`, for which the growth was 19.8% (inactive).
Same read-out and setting: the figure for `COc1ccc(CCNc2nc3c(c(=O)n(Cc4ccc(Br)cc4)c(=O)n3C)n2C)cc1OC` is 113% (inactive).
Same read-out and setting: the figure for `O=C(/C=C/c1cc(CN2CCOCC2)c(O)c2ncccc12)c1cc(CN2CCOCC2)c(O)c2ncccc12` is 16% (inactive); for `Nc1nc2ccc3[nH]ncc3c2c2c1CCCC2` it is 2.81% (active); for `C#CCOc1ccc2ncnc(N3CCC(NC(=O)CCl)CC3)c2c1` it is 68.2% [8.25 µM] (inactive).
For the compound `CC1=C(O)C(=O)C(C(C#N)(C#N)C(C#N)C#N)C1` (stereo unspecified), the growth is 108% (inactive).
Same read-out and setting: the figure for `COc1ccc(CN2c3ccccc3Oc3ccccc32)cc1O` is 42.1% (inactive).
Turning to `CN1CCN(c2ccc(Nc3c4ccccc4nc4ccccc34)cc2)CC1`, the growth was 110% (inactive).
On to `CCCCC(=O)OCC1OC(n2cnc3c(=S)nc[nH]c32)C(OC(=O)CCCC)C1OC(=O)CCCC` (stereo unspecified), for which the growth was 25.4% (inactive).
